# Rows were chosen to be rich in hits. Some 3.2% of all compounds tested hit in one or more screens of this group.
# Nrf2 inh = Nrf2 qHTS screen for inhibitors. Potency, µM (doses to about 46 µM), without a hit: at the highest dose activity change, negative = inhibition, actives largely listed as inhibitors. A549 ARE-Fluc reporter, luciferase luminescence, 18-24 h. 360,000 compounds, 2.1% hits; note: potency is the fitted concentration of half-maximal effect; % is set by controls: 0 for no effect and ±100 for the full control effect; nearly all actives have a fitted effect of over 60% in size
#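 Cells were seeded and rested 2 h, then exposed to compounds for 18-24 h. CellTiter-Fluor was read first as a viability measure. BugLite was added 15 min before the final luminescent read of ARE-luciferase activity in A549 cells.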
# Nrf2 ARE act = qHTS of Nrf2 Activators | 410,000 compounds, 0.31% hits | AREc32 ARE-luciferase reporter (MCF7-derived line), luminescence, 24 h | Potency, µM (highest dose often 46.1 µM), inactives show at the highest dose activation, usual class: activators | AID 624171, 2012; note: potency is the fitted concentration of half-maximal effect; % of control where 0% means no effect; nearly all actives have a fitted effect of over 65% in size
#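 AREc32_Fluc, 1000 cells/well, OPTI-MEM + 5% FBS, o/n 37 deg C 5% CO2; 23 nL cpd by pin tool, 24 hr; Steady-Glo 30 min RT, luminescence.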
# p53 reactivator = qHTS assay for re-activators of p53 using a Luc reporter | Potency, µM (doses to about 92.2 µM), inactives show at the highest dose activity change, positive = activation, actives largely listed as activators | AID 504706, 2011 | 320,000 compounds, 0.063% hits | H1299 p53-A138V BP100-luciferase reporter, luminescence, 24 h; note: potency is the fitted concentration of half-maximal effect; % of control where 0% means no effect; nearly all actives have a fitted effect of over 45% in size
#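 H1299 (p53-null), stable ts p53-A138V + BP100-Luc; 1000 cells/well, Opti-MEM/10% FBS; cpd 4 pt, 1:5; 24 h, 37 deg C, 5% CO2; detection reagent 10 min RT; luminescence.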
# BRCA1 expr up = qHTS Assay to Identify Small Molecule Activators of BRCA1 Expression. MCF7-BRCA1-FFLuc reporter, luminescence, 48 h; response scale: scaled: vehicle 0%, 10 µM genistein 100%. AID 624202, 2012. 380,000 compounds, 1.1% hits. Potency, µM (top dose mostly 46.1 µM), without a hit: at the highest dose activation, most hits filed as activators; note: potency is the fitted concentration of half-maximal effect; nearly all actives have a fitted effect of over 80% in size
#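 MCF7-BRCA1-FFLuc, 2000 cells/well; 2 h attach, 37 °C/5% CO2; compound 48 h; luciferase substrate 15 min; luminescence end-point. Norm. to genistein 10 microM max activation and DMSO; concentration-response curves fitted.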
# IL2 activator = qHTS of IL-2 Activators. IL-2 activation reporter assay, cell-based qHTS; stimulated with anti-CD3/CD4/CD28 beads; in transgenic mouse T cells. activation, % (series mostly up to about 46 µM). 360,000 compounds, 0.065% hits; in the data active = activation above about 50%; inconclusive = mostly about 30% to 49%; note: 0% is about no effect
#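 Unstimulated transgenic mouse T cells preincubated 60 min with compound, then stimulated with anti-CD3/anti-CD4-coated beads plus anti-CD28 for 18 h at 37 degrees C. IL-2 response read as EGFP and DsRed fluorescence by plate cytometry.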
# A549 tox-1 = Nrf2 qHTS screen for inhibitors: counterscreen for cytotoxicity | A549 ARE-Fluc cells, CellTiter-Fluor viability, 18-24 h | 390,000 compounds, 0.16% hits | Potency, µM (doses to about 46 µM), inactives show at the highest dose activity change, negative = cytotoxicity, hits mostly inhibitors; note: potency is the fitted concentration of half-maximal effect; % is set by controls: 0 for no effect and ±100 for the full control effect
#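 Cytotoxicity counterscreen: CellTiter-Fluor fluorescence was measured in A549 ARE_Fluc cells after 18-24 h of compound exposure in a concentration series. The subsequent BugLite luminescent read reports ARE-luciferase activity.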
# FLuc counter 3 = Nrf2 qHTS screen for inhibitors: Purified Fluc Biochemical Counterscreen for Hit Validation. shares compounds with Nrf2 inh. purified firefly luciferase, luminescence inhibition. Potency, µM (top dose mostly 57.5 µM), for inactives: at the top dose activity change, negative = inhibition, actives largely listed as inhibitors. AID 720522, 2013. 1,400 compounds, 4% hits; note: potency is the fitted concentration of half-maximal effect; % is set by controls: 0 for no effect and ±100 for the full control effect; nearly all actives have a fitted effect of over 65% in size
# Target sequence (P08659 whole entry, looked up): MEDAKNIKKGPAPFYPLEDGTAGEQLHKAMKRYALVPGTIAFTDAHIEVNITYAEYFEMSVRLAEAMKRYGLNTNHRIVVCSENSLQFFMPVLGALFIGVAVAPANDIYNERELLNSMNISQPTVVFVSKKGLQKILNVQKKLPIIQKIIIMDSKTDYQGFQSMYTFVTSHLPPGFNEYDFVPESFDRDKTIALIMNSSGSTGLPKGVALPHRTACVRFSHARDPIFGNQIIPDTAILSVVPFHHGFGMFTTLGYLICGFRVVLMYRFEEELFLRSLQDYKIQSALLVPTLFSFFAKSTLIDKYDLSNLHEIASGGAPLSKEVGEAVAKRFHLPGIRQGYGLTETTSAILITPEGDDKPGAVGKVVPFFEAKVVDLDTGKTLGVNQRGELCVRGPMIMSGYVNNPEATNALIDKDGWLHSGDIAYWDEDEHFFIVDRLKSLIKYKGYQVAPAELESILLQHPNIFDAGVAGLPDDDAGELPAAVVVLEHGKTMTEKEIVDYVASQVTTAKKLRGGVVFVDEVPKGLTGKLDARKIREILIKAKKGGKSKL
# A549 tox-2 = Nrf2 qHTS screen for inhibitors: A549 ARE-Fluc Cytotoxicity Counterscreen for Hit Validation; shares compounds with Nrf2 inh; A549 ARE-Fluc cells, cytotoxicity counterscreen; Potency, µM (top dose mostly 46.1 µM), for inactives: at the top dose activity change, negative = cytotoxicity, usual class: inhibitors; 1,400 compounds, 2% hits; AID 720523, 2013;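 note: potency is the fitted concentration of half-maximal effect; cells exposed to compounds for 18 to 24 hours; % is set by controls: 0 for no effect and ±100 for the full control effect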
# ARE-Fluc inh = Nrf2 qHTS screen for inhibitors: Nrf2 A549 ARE-Fluc Confirmation Assay for Hit Validation. shares compounds with Nrf2 inh. A549 ARE-firefly luciferase reporter, luminescence. Potency, µM (titrated, usually from 46.1 µM), for the others: at the highest dose activity change, negative = inhibition, most hits filed as inhibitors. 1,400 compounds, 74% hits. AID 720524, 2013; note: potency is the fitted concentration of half-maximal effect; % is set by controls: 0 for no effect and ±100 for the full control effect; nearly all actives have a fitted effect of over 65% in size
# An asterisk follows results filed as active; u = inconclusive; x = no result shown; [ ] = another dose, or the depositor's remark. Unless noted, calls come from the whole dose curve; as a rule, active = well fitted curve in the direction sought with a large enough effect; inconclusive = small, poorly fitted or top-dose-only effect, or another doubt; inactive = no such curve, though single readings can be large; an effect the other way counts as inactive or inconclusive.
SMILES,Nrf2 inh,Nrf2 ARE act,p53 reactivator,BRCA1 expr up,IL2 activator,A549 tox-1,FLuc counter 3,A549 tox-2,ARE-Fluc inh
COc1ccc(Cl)cc1NC(=O)CSC1=Nc2ccccc2C2=NC(CCC(=O)NCc3ccc(F)cc3)C(=O)N12 (centres undefined),3.7µM*,8%,x,x,x,u,4%,u,15µM*
CCc1nc(C)cn1S(=O)(=O)c1ccc(Cl)c(Cl)c1OC,5.8µM*,0%,x,x,x,0%,0%,-1%,5.8µM*
COc1ccc(N2CCN(C(=O)COc3cccc4ccccc34)CC2)cc1,2.6µM*,-1%,1%,-21%,-3,u,-6%,8%,-5%
Clc1ccc(/C=C/c2ccnc3ccccc23)c(Cl)c1,x,x,x,x,x,x,u,-6%,u
O=C(c1ccccc1)N1CCC(c2nc(-c3ccc(S(=O)(=O)NCC4CCCO4)cc3)no2)CC1 (centres undefined),3.7µM*,2%,-2%,-62%,0,-13%,-2%,-2%,5.8µM*
Cn1c(C(=O)NCc2ccc(F)cc2)cc2cc(S(=O)(=O)N3CCCCC3)ccc21,x,2%,x,x,x,6%,x,x,x
Cc1c(/C=N/NC(=O)c2cccnc2)c2ccccc2n1Cc1ccccc1,6.5µM*,3%,1%,-57%,2,u,u,-8%,9.2µM*
Cc1ccc(NC(=O)CSc2nn(-c3ccccc3)c(=S)s2)cc1S(=O)(=O)N(C)C,5.8µM*,2%,10%,-53%,0,u,-15%,-17%,7.3µM*
O=C(Cc1ccc(NC(=O)N2CCCCc3ccccc32)cc1)NCc1ccccc1,x,-1%,x,0%,x,-2%,x,x,x
COc1ccc(C)cc1NC(=O)Cn1c(=O)cc(C)c2c(C)nn(C)c21,5.8µM*,-1%,x,x,x,-3%,4%,-4%,2.3µM*
CCN1/C(=C/c2cc[n+](C)cc2)C=Cc2cc(C)ccc21,3.7µM*,0%,-1%,-50%,3,u,-18%,10µM*,1.3µM*
Cc1ccc(S(=O)(=O)N2CCN(c3ncnc4sccc34)CC2)cc1,7.3µM*,1%,-14%,-47%,-4,-8%,-2%,4%,8.2µM*
CCCCN(C(=O)c1ccc(N2CCCC2=O)cc1)c1c(N)n(Cc2ccccc2)c(=O)[nH]c1=O,5.8µM*,0%,1%,2%,-6,-9%,0%,-10%,3.7µM*
CCOC(=O)c1ccccc1NC(=O)N1CCN(Cc2cc(=O)n3nc(-c4ccccc4)sc3n2)CC1,x,13%,x,3%,x,19%,x,x,x
O=C(OCC(=O)N1CCOCC1)c1ccccc1Br,u,3%,17%,86%,0,-13%,x,x,x
C(=C\c1ccccn1)/c1ccccc1,x,x,x,x,x,x,0%,-33%,10µM*
Cc1nnsc1C(=O)NC1CCCc2c1cnn2-c1ccc(F)cc1F (centres undefined),1.2µM*,2%,-8%,-42%,-6,-18%,-15%,-9%,3.7µM*
c1ccc(Cc2ccc(OCCn3cncn3)cc2)cc1,-13%,0%,11%,-3%,-2,-9%,x,x,x
COc1cc(C(=O)N/N=c2/sc3ccccc3n2C)cc(OC)c1OC,19%,0%,9%,-24%,-1,3%,x,x,x
CN1/C(=C\C(=O)C[n+]2cccc(Br)c2)C(C)(C)c2ccccc21,3.3µM*,0%,-2%,-50%,2,-23%,-1%,-11%,4.1µM*
CC(=O)N(C)c1ccc(OCC(O)Cn2c(C)nc3ccccc32)cc1 (centres undefined),9.2µM*,0%,2%,-20%,-3,-18%,1%,7%,u
O=C(O)c1cc2c(N3CCC(Cc4ccccc4)CC3)ncnc2s1,1%,2%,-1%,-33%,0,3%,x,x,x
CCOC(=O)N1CCC(NC(=O)c2cc(C(=O)Nc3cccc(C(F)(F)F)c3)ccc2CO)CC1,5.8µM*,5%,1%,-18%,0,u,2%,-9%,16µM*
Cc1ccc(C)c(-c2nnc(NC(=O)C3=COCCO3)o2)c1,-1%,3%,4%,15%,4,-2%,x,x,x
Cc1cccc[n+]1CC(=O)/C=C1\N(C)c2ccccc2C1(C)C,5.2µM*,0%,3%,-51%,0,u,3%,-27%,7.3µM*
SMILES,Nrf2 inh,Nrf2 ARE act,p53 reactivator,BRCA1 expr up,IL2 activator,A549 tox-1,FLuc counter 3,A549 tox-2,ARE-Fluc inh
COc1ccc(OC)c(C2C(C(=O)Nc3nc4ccccc4s3)=C(C)NC3=C2C(=O)CCC3)c1 (centres undefined),-28%,13%,-5%,-58%,-1,-13%,x,x,x
Cc1cccc(NS(=O)(=O)c2ccc3c(c2)OCC(C(=O)N2CCCC2)O3)c1C (centres undefined),-23%,1%,x,x,x,3%,x,x,x
COc1ccccc1N/N=C1\COC(C)(C)CC1=O,10%,2%,23%,2%,2,1%,x,x,x
O=C(O)CCC(=O)N1N=C(c2c(-c3ccccc3)c3cc(Cl)ccc3[nH]c2=O)CC1c1ccco1 (centres undefined),14%,-1%,4%,-6%,1,-7%,x,x,x
COc1cc(OC)cc(C(=O)/C=C2\Sc3ccccc3N2C)c1,17%,3%,2%,48%,0,-1%,x,x,x
COc1ccccc1NS(=O)(=O)c1cc(NC(=O)CCC(=O)c2cccs2)ccc1Cl,8.2µM*,0%,-3%,-38%,-5,-17%,-5%,-1%,u
